Experimental data as given in the supplement of paper PMC11732987, “Enantioselective OTUD7B fragment discovery through chemoproteomics screening and high-throughput optimisation” (Communications Chemistry, 2025).

Legend:
Assay in all cases: log2 ratio of Biotin-Ahx-Ub-VS probe labelling (fragment/DMSO); higher = less target engagement (more negative = stronger competition), active = hit call of the paper (q ≤ 0.05, log2 ratio ≤ -1)
Details in all cases: compound concentration: 200 uM; treatment time: 3 h
USP34 = USP34 (UniProt Q70CQ2)
In short: (§1)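 Triplicate samples of HEK293T lysate, 495 µg each, received fragment at 200 µM or vehicle for 3 h, followed by Biotin-Ahx-Ub-VS (0.5 µM final) for 1 h. After NeutrAvidin enrichment of labelled DUBs and LysC/trypsin digestion, peptides were run by diaPASEF LC-MS/MS. The values are average log2 fragment/vehicle ratios from global-median-normalised Spectronaut label-free quantities, tested by unpaired t-test on proteins having ≥2 unique peptides.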

USP36 = biological target: T1, USP36 (UniProt Q9P275)
T1 sequence (whole entry): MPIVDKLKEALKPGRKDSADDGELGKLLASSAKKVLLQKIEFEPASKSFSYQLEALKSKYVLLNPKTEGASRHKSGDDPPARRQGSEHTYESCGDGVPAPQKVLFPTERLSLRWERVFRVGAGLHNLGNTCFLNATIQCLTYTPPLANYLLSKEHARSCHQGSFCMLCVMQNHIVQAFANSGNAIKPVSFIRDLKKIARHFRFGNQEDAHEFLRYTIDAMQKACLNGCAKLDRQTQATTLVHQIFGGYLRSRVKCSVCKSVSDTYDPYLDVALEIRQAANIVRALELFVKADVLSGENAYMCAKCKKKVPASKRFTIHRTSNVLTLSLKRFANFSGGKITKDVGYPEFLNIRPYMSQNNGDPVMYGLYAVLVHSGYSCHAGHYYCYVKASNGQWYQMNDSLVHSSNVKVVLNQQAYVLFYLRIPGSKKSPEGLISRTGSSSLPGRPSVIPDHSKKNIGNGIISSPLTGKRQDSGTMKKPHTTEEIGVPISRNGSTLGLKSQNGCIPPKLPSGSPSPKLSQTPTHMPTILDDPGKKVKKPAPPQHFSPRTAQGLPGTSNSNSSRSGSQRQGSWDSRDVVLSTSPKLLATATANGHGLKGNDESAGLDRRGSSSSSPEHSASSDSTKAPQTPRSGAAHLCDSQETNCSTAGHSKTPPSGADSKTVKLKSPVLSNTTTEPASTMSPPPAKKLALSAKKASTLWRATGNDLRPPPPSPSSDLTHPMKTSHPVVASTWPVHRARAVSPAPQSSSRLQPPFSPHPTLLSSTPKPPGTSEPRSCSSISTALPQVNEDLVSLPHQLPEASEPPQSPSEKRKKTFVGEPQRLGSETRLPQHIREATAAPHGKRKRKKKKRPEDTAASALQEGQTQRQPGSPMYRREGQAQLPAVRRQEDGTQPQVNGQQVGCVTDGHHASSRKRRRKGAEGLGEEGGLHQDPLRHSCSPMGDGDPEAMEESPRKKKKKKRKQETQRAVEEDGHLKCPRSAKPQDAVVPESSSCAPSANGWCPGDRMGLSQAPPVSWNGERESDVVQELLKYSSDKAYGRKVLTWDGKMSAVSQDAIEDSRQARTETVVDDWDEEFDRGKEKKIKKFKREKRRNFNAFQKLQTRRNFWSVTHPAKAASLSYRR
In short: as §1

USP38 = biological target: T2, USP38 (UniProt Q8NB14)
T2 sequence (whole entry): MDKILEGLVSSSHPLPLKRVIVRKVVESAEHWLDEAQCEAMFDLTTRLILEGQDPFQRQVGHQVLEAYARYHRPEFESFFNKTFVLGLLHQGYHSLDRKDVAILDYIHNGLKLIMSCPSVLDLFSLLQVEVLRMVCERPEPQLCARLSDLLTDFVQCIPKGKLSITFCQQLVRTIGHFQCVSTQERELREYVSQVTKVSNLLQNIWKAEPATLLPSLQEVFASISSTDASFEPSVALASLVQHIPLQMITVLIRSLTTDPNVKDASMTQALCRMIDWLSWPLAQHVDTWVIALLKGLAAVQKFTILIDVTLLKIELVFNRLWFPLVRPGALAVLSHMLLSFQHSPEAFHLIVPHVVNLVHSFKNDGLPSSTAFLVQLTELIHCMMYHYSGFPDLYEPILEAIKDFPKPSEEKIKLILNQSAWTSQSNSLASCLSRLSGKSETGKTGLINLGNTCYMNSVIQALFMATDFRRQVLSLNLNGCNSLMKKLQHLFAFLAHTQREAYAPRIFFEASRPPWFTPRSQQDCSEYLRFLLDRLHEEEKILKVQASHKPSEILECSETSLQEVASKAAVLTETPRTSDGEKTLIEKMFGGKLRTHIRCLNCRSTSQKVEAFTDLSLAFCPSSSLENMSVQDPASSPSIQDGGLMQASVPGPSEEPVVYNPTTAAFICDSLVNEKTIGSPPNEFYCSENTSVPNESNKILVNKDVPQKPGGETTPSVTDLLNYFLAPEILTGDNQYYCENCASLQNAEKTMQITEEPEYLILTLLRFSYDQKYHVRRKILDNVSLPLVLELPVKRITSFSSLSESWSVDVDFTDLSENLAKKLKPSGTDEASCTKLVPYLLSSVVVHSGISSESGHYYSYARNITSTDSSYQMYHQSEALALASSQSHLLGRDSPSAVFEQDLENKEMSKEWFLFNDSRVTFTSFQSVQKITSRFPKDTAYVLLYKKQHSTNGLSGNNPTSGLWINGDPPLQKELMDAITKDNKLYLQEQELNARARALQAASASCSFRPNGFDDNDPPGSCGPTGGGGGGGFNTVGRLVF
In short: as §1

USP39 = biological target: T3, USP39 (UniProt Q53GS9)
T3 sequence (whole entry): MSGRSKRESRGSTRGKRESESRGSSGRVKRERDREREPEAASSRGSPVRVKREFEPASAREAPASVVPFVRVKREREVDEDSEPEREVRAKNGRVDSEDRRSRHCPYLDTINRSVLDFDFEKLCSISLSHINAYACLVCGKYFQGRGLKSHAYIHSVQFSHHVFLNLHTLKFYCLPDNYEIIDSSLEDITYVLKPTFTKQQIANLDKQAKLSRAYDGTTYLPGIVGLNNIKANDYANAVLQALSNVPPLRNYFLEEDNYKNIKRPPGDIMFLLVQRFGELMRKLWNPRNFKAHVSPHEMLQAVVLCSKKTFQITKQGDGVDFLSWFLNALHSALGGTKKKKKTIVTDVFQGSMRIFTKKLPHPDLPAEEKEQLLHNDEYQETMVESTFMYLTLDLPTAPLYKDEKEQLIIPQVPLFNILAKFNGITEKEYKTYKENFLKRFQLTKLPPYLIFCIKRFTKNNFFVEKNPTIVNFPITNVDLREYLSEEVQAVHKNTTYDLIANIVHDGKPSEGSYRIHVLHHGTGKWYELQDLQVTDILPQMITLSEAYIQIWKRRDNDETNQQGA
In short: as §1

USP4 = biological target: T4, USP4 (UniProt Q13107)
T4 sequence (whole entry): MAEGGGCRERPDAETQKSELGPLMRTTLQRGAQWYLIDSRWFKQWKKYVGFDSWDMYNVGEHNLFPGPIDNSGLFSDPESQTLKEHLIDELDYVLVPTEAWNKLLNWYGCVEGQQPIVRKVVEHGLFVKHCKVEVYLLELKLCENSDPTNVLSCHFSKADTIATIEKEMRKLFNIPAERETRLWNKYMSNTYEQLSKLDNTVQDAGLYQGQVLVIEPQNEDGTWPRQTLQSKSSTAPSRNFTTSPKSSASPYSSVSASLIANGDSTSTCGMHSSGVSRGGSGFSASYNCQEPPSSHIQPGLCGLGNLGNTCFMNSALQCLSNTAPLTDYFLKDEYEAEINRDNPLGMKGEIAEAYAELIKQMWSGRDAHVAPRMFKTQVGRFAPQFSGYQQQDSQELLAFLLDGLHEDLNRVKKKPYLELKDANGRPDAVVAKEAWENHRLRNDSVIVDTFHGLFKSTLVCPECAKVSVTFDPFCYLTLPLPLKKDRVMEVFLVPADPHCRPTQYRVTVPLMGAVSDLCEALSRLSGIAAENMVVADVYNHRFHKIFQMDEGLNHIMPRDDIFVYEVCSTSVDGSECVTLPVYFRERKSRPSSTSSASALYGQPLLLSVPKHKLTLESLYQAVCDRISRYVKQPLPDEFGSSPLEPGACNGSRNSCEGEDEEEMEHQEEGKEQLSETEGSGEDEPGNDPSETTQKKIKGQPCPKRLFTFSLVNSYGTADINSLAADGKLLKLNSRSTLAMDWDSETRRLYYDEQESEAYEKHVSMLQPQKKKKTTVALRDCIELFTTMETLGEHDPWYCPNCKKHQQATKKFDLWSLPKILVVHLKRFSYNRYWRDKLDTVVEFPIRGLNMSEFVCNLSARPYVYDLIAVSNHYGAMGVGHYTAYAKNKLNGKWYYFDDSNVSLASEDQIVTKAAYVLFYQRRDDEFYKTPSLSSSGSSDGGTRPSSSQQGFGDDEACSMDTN
In short: as §1

Measured: log2 ratio of Biotin-Ahx-Ub-VS probe labelling

Sequence of USP34 (Q70CQ2 whole entry, the tested form may be a part): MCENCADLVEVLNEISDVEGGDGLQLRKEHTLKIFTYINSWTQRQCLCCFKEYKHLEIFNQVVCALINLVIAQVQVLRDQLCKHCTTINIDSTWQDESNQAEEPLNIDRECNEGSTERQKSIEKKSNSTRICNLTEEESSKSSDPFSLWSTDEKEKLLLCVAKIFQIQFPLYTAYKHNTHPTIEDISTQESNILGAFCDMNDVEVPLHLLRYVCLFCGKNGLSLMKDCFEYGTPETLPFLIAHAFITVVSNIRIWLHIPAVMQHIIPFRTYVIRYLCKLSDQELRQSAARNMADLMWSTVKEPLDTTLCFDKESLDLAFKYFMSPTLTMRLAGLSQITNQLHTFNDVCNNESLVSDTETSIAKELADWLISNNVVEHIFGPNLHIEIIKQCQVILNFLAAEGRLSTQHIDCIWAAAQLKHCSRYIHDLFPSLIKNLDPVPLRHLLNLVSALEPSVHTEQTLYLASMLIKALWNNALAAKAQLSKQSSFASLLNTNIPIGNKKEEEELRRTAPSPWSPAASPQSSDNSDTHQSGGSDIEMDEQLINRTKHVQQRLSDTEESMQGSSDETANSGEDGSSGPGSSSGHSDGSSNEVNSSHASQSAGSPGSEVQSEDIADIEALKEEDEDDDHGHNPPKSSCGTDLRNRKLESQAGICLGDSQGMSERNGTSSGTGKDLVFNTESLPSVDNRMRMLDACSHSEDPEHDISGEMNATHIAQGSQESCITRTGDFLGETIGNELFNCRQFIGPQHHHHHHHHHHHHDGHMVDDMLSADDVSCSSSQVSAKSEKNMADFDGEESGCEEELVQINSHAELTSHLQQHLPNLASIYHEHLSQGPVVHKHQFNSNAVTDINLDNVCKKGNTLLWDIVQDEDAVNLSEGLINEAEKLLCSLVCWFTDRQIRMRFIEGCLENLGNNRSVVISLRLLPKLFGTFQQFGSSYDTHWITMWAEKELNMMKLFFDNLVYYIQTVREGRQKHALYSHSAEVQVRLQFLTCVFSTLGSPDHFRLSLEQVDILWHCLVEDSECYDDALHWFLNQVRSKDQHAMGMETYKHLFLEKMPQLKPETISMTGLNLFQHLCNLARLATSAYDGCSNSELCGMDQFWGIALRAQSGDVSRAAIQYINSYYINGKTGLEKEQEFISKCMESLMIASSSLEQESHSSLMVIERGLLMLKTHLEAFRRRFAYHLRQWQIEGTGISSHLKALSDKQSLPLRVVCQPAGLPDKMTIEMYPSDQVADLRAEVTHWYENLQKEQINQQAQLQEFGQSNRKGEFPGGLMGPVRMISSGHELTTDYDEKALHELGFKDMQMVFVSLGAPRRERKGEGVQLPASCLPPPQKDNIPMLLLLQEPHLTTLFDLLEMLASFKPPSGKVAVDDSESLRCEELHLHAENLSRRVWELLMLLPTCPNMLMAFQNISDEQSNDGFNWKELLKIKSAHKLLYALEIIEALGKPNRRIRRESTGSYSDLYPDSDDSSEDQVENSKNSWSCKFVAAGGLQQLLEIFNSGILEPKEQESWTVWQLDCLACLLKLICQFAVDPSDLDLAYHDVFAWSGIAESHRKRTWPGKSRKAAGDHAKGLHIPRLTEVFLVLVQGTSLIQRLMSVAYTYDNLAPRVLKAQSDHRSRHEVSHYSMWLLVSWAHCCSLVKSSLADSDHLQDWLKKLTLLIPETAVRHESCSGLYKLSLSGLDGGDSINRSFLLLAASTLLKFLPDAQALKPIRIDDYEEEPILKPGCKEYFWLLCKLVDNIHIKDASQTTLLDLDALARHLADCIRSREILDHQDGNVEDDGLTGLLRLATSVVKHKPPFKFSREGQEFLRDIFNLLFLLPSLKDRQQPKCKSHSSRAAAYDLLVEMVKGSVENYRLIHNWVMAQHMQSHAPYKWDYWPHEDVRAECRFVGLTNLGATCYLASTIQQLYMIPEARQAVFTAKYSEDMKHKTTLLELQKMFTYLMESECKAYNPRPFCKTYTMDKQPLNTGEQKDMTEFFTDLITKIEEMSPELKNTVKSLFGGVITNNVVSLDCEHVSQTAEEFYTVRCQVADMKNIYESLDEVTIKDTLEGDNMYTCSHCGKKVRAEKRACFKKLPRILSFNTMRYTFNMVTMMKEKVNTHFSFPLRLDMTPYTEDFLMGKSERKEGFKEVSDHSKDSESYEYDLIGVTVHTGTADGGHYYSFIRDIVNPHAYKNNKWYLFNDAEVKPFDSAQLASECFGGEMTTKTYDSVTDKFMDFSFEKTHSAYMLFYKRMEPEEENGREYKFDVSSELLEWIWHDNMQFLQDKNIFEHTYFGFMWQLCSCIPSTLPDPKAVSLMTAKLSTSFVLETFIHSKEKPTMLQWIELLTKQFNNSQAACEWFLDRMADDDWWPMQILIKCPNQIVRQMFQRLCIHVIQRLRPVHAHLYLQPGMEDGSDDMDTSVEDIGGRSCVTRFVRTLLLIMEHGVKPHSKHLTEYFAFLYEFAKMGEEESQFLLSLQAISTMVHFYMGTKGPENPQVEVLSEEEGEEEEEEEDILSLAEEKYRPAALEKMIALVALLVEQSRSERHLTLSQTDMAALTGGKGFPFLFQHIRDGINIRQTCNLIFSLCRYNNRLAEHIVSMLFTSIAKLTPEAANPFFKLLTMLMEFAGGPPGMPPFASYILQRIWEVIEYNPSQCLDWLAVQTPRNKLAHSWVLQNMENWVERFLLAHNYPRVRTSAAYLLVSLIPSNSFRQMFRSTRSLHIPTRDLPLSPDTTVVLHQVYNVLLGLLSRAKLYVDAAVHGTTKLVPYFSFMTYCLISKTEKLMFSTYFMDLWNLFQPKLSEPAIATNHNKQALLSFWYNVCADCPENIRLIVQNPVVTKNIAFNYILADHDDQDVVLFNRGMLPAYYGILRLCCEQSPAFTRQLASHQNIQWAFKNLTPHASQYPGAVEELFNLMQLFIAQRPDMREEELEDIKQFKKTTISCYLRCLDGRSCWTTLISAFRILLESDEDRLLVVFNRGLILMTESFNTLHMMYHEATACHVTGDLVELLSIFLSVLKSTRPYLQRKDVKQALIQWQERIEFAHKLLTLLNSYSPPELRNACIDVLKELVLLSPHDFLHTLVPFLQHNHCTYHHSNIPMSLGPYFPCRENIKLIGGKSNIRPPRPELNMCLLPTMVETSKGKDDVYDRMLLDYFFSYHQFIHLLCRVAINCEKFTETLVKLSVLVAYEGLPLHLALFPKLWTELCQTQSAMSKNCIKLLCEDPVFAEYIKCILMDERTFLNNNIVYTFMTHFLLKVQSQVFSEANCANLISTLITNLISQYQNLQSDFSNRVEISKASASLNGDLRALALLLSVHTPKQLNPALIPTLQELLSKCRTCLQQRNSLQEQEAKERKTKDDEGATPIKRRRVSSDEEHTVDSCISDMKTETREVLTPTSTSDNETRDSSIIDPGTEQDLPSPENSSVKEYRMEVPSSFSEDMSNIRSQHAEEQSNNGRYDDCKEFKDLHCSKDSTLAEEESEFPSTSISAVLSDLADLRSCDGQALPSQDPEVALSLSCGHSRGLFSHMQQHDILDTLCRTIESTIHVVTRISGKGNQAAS

O=C(CCl)NCCc1cccc2ccccc12
inactive: USP34 -0.192 | USP36 -0.0173 | USP38 0.0792 | USP39 -0.0508 | USP4 0.143
